Most compounds without a hit are left out; they make up all but 7.5% or so of the library.
Luc counter – Counterscreen for Luciferase (Kinase-Glo TM) Inhibition; Kinase-Glo luciferase, ATP luminescence, 8 min; Potency, µM (top dose mostly 38.3 µM), hits mostly inhibitors; hit rate 0.28% among 200,000; also: nearly all actives have a fitted effect of over 60% in size
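Light output from Kinase-Glo luciferase with luciferin and 10 uM ATP in 50 mM imidazole pH 7.2, KCl, MgCl2, Tween 20, BSA; compound pin-delivered, 8-min ambient incubation, then luminescence read.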
SMN2 splice enh – qHTS Assay for Enhancers of SMN2 Splice Variant Expression. AID 1458, 2008. HEK293 SMN2-luciferase splicing reporter, luminescence, 30-36 h. Potency, µM (series often up to 46.1 µM), hits mostly activators. hit rate 2.8% among 210,000; also: nearly all actives have a fitted effect of over 55% in size
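HEK293 cells carry an SMN2 minigene-luciferase reporter in which exon 7 inclusion puts luciferase in frame. Cells were seeded at 2000 cells/well, attached for 10-12 hours, then exposed to compounds for 30-36 hours at 37C before ONE-Glo luminescence.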
FLuc counter – qHTS profiling assay for firefly luciferase inhibitor/activator using purifed enzyme and Km concentrations of substrates (counterscreen for miR-21 project); Potency, µM (series often up to 57.5 µM), actives largely listed as inhibitors; Luciferin 4-monooxygenase (Photinus pyralis), P08659; hit rate 6.9% among 360,000; purified FLuc, Km substrates, luminescence inhibition; also: nearly all actives have a fitted effect of over 55% in size
Target sequence (P08659 whole entry, looked up): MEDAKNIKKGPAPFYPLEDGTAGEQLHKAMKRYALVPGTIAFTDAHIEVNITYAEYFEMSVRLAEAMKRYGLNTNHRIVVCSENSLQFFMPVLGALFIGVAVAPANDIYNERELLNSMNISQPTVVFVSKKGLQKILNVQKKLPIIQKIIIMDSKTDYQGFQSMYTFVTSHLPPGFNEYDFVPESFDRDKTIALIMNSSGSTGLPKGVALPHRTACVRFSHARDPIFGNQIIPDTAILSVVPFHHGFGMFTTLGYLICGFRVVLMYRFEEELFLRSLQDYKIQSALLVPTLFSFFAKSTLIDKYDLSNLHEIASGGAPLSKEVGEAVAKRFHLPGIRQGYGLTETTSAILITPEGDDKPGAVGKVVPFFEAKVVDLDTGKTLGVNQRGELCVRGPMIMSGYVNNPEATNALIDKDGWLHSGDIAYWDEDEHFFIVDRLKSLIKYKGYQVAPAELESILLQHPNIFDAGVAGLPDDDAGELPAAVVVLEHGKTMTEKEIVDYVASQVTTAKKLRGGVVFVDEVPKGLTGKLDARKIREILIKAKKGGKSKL
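Purified P. pyralis luciferase (10nM final) with 10uM D-luciferin and 10uM ATP (Km levels) in 50mM Tris acetate pH 7.5, 10mM Mg acetate, 0.01% Tween-20, 0.05% BSA; qHTS 6-point titration, ~60 µM downward; luminescence read.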
NPC1 promoter act – qHTS Assay for NPC1 Promoter Activators. Potency, µM (highest dose often 9.22 µM), usual class: activators. AID 485313, 2010. hit rate 2.4% among 320,000. Huh7 NPC1 promoter luciferase reporter, 24 h; also: nearly all actives have a fitted effect of over 60% in size
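Quantitative HTS used a cell-based reporter: Huh7 cells stably bearing the NPC1 promoter upstream of luciferase were treated with compounds for 24 h, and promoter activation was read as luminescence.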
ELG1 genotoxic – qHTS screen for small molecules that induce genotoxicity in human embryonic kidney (HEK293T) cells expressing luciferase-tagged ELG1; AID 504466, 2011; Potency, µM (series often up to 46 µM), hits mostly activators; HEK293T ELG1-luciferase reporter, luminescence, 16 h; hit rate 1.3% among 330,000; also: nearly all actives have a fitted effect of over 60% in size
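16 hr compound incubation (37 °C, 5% CO2) of HEK293T cells carrying luciferase-tagged ELG1; luciferase then measured by ONE-Glo luminescence after 30 min at RT.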
Rab9 prom act – qHTS Assay for Rab9 Promoter Activators. Huh7 Rab9 promoter-luciferase reporter, luminescence, 24 h. Potency, µM (titrated, usually from 9.22 µM), usual class: activators. hit rate 2.8% among 320,000. AID 485297, 2010; also: nearly all actives have a fitted effect of over 60% in size
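Rab9 promoter-driven luciferase in stably transfected Huh7 cells; 1500 cells/well rested 2 h, exposed to compound in DMSO for 24 h at 37 °C, 5% CO2. Luminescence read 10 min after adding luciferase reagent at ambient temperature.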
Numbers stand for hits; - = inactive; ? = inconclusive; . = not tested or not shown; [ ] = remark or other dose. Calls follow the shape of the dose curve; as a rule, active = well fitted curve in the direction sought with a large enough effect; inconclusive = small, poorly fitted or top-dose-only effect, or another doubt; inactive = no such curve, though single readings can be large; an effect the other way counts as inactive or inconclusive.

SMILES	Luc counter	SMN2 splice enh	FLuc counter	NPC1 promoter act	ELG1 genotoxic	Rab9 prom act
Cc1cc(Cl)c2oc(C(=O)N(C)Cc3nccn3C)c(C)c2c1	.	.	-	-	-	-
CCOC(=O)c1c[nH]n(-c2ccc(C)cc2)c1=O	-	-	?	-	-	-
Cc1cccn2c(=O)c(C(=O)NCCc3ccccc3)cnc12	.	.	4.8µM	.	.	.
Cc1ccc(-c2cc(NC(=O)c3ccccc3Cl)on2)cc1	.	12.6µM	?	.	.	.
Cc1nc(-c2coc3c(O)c(O)ccc3c2=O)cs1	-	22µM	.	.	.	.
CCN(CC(=O)NC(C)(C)C)C(=O)CCl	-	-	-	-	-	-
COc1cccc(C(=O)O/N=C(\C)c2cnccn2)c1	-	.	5.4µM	-	-	-
Cc1cc(C(=O)Nc2ccc3ccccc3c2)c(C)o1	.	.	1.3µM	1.4µM	0.65µM	3.5µM
O=S(=O)(c1cccc(-c2nc3n(n2)Cc2ccccc2-3)c1)N1CCCC1	-	-	15µM	-	-	-
CCOC(=O)C1=C(COC(=O)c2ccc(Cl)cc2[N+](=O)[O-])NC(=O)NC1C (stereo not given)	.	.	-	-	-	-
C[C@H]1CN(CCO)CCN1c1ccccc1	-[7.66 µM]	-[9.22 µM]	.	.	.	.
CCCCOc1ccc(C(C)NC(=O)CN2C(=O)CSc3ccc(S(=O)(=O)N4CCOCC4)cc32)cc1 (stereo not given)	.	.	-	.	.	.
COc1cc(/C=C2/CC/C(=C/c3ccc(O)c(OC)c3)C2=O)ccc1O	.	.	10.7µM	-	-	-
CC(=O)NCc1ccc(S(=O)(=O)NC(C(=O)O)C(C)C)cc1 (stereo not given)	-	-	-	-	-	-
Cc1cc2[nH]c(=O)c3ccccc3n2n1	-	-	-	-	-	-
COc1cccc(NC(=O)Nc2nc(SC(C)(C)C)ns2)c1	.	.	11µM	-	-	-
Cc1ccc(-c2cc(C(=O)NCCCN3CCOCC3)c3ccccc3n2)cc1	.	.	?	-	-	-
Cc1ccc(C2=NN=C(NC(=O)C(F)(F)F)SC2)cc1	-	.	17µM	1.4µM	?	0.79µM
CC(C)Oc1ccc(CNC(=O)C2COc3ccccc3C2)cc1 (stereo not given)	.	.	-	.	.	.
CCCCn1c(=NC(=O)C(C)(C)Oc2ccc(Cl)cc2)c(C(=O)OCC)cc2c(=O)n3ccccc3nc21	.	-	-	.	.	.
COc1ccc(CN=C2NN=C(c3cccc(OC)c3)CS2)cc1	-	28.2µM	?	-	-	?
CN1CCN(c2ccc(NC(=O)c3cccs3)cc2)CC1	-	11µM	12µM	3.2µM	?	0.56µM
CCOc1ccc2nc(SCC(=O)c3ccccc3)sc2c1	-	-	15.1µM	-	18.4µM	-
Cc1csc(SCC(=O)Nc2ccc(C)c(F)c2)n1	.	.	.	-	-	-
O=C(COc1ccccc1)Nc1ccccc1Cl	-	-	15µM	?	?	?
SMILES	Luc counter	SMN2 splice enh	FLuc counter	NPC1 promoter act	ELG1 genotoxic	Rab9 prom act
C=C1CCN(CC(=O)OC)S(=O)(=O)c2ccccc21	.	.	-	-	-	-
CNC(=S)SCCOc1ccc(C)cc1	-	-	15µM	-	-	-
CC(C)(C)c1ccc(Oc2ccc(NC(=O)c3ccccc3C(=O)O)cn2)cc1	.	.	19µM	-	-	-
COc1ccccc1-c1nnc(SCC(=O)N2CCOCC2)o1	-	8.9µM	?	-	-	-
COc1ccc(/C(C)=N/NC(=O)CNC(=O)c2cccnc2)cc1OC	.	.	-	-	-	-
Cc1ccc2c(Cl)c(C(=O)NCC3CCCO3)sc2c1 (stereo not given)	-	11µM	5.4µM	2µM	?	2.2µM
CNc1ccc(Oc2nc([N+](=O)[O-])nn2C)cc1	-	-	-	-	-	-
COC(=O)[C@@]1(Cc2ccccc2)[C@H]2c3cc(C(=O)N(C)C)n(Cc4ccc(O)c(OC)c4)c3C[C@H]2CN1C(=O)c1ccccc1	-	-	.	.	.	.
Cc1ccc(-n2nc(C)c3c2OC(N)=C(C#N)C3c2ccoc2)cc1 (stereo not given)	-	-	11µM	-	-	-
Cc1c(CCC(=O)NCC(=O)NCC(=O)O)c(=O)oc2cc3oc4c(c3cc12)CCCC4	.	.	21µM	-	-	-
COc1cccc(OCc2cc(C(=O)N(C)Cc3nc4ccccc4[nH]3)no2)c1	.	.	11µM	3.2µM	?	?
COC(=O)CN(C)C(=O)c1ccc2nc(Cc3cccc(Cl)c3)oc2c1	.	.	24µM	2.8µM	?	3.5µM
COc1ccc(NC(=O)CC2C(=O)N(c3ccc(F)cc3)C(=O)N2Cc2cccnc2)cc1 (stereo not given)	.	.	-	.	.	.
O=C(c1cc(-c2ccncc2)nc2ccccc12)N1CCN(c2ccccc2O)CC1	.	.	?	-	-	-
N#CC1(NC(=O)CN2C(=O)NC3(CCCCCC3)C2=O)CCCCC1	.	.	-	-	-	-
COC(=O)C1=CO[C@@H](O)[C@@H]2C(CO)=CC[C@H]12	.	.	.	-	.	-
CCOC(=O)c1cccc(NC(=O)N2Cc3ccccc3Oc3ncccc32)c1	.	-	-	.	.	.
CN(C)c1ccc(Nc2ccc([N+](=O)[O-])cn2)cc1	.	.	?	3.5µM	?	?
CCOC(=O)C1CCN(C(=O)CNC(=O)c2nn(-c3ccc(OC)cc3OC)c(=O)c3ccccc23)CC1	.	.	9.5µM	-	-	-
Cc1cc(=O)[nH]c(N/N=C/c2cc(C)n(-c3ccccc3)c2C)n1	.	.	7.6µM	3.2µM	9.2µM	?
COc1ccc(-c2csc3ncnc(Nc4ccc(OC)c(OC)c4)c23)cc1	.	.	-	.	.	.
O=C(CSc1ncn(-c2ccccc2)n1)c1cccs1	-	?	7.6µM	2.8µM	?	1.4µM
CCN(CC)CCNC(=O)c1ccc(NC(=O)c2cn(-c3ccccc3)nc2-c2cccs2)cc1	-	-	8.49µM	-	-	-
COc1cccc(CNC(=O)Cn2c(=O)oc3cc(S(=O)(=O)N4CCCC4)ccc32)c1	.	-	-	.	.	.
CCOC(=O)Nc1ccc2c(COC(=O)CNS(=O)(=O)c3cccc(Br)c3)cc(=O)oc2c1	-	-	-	-	?	-
SMILES	Luc counter	SMN2 splice enh	FLuc counter	NPC1 promoter act	ELG1 genotoxic	Rab9 prom act
COc1ccc(N2CC(NC(=O)c3ccco3)CC2=O)cc1OC (stereo not given)	.	.	-	.	.	.
COc1ccc(NC(=O)CSc2nc(N)c(C(=O)Nc3ccc(N(C)C)cc3)s2)cc1	-	-	1.3µM	?	?	3.2µM
O=C(Nc1cccc(C(F)(F)F)c1)c1cc(S(=O)(=O)N2CCCC2)c[nH]1	.	.	17µM	.	.	.
COc1ccccc1OCC(=O)NCCSCc1ccccc1Cl	-	-	-	-	-	-
CCOc1ccccc1Nc1nc(-c2sc(NC(=O)c3ccco3)nc2C)cs1	-	-	-	-	-	-
O=C(O)c1ccc2c(c1)C(=O)N(c1cccc(-c3nc4ccccc4s3)c1)C2=O	-	.	2.39µM	-	-	-

From PubChem BioAssay
